Source: PubChem
Hits are enriched below; roughly 13% of the tested compounds scored in any of these assays.
USP30 inh = inhibitors of human USP30 deubiquitinase; Ubiquitin carboxyl-terminal hydrolase 30 (Homo sapiens), Q70CQ3; purified USP30, Ub-rhodamine cleavage fluorescence; 5.3% of 47,000 active; AID 1645860, 2021; inhibition, % at 25 µM
USP17 inh = inhibitors of human USP17 deubiquitinase; inhibition, % at 50 µM; purified USP17, Ub-rhodamine cleavage fluorescence, 3 h; 6.5% of 47,000 active; Ubiquitin carboxyl-terminal hydrolase 17-like protein 5 (Homo sapiens), A8MUK1; AID 1645855, 2021
USP28 block = inhibitors of human USP28 deubiquitinase | Ubiquitin carboxyl-terminal hydrolase 28 (Homo sapiens), Q96RU2 | purified USP28, Ub-rhodamine cleavage fluorescence, 30 min | inhibition, % at 25 µM | 3% of 47,000 active | AID 1645857, 2021
OTUD3 inh = inhibitors of human OTUD3 deubiquitinase; purified OTUD3, Ub-rhodamine fluorescence, 2 h; inhibition, % at 25 µM; 0.7% of 47,000 active
Target sequence (Q5T2D3 whole entry, looked up): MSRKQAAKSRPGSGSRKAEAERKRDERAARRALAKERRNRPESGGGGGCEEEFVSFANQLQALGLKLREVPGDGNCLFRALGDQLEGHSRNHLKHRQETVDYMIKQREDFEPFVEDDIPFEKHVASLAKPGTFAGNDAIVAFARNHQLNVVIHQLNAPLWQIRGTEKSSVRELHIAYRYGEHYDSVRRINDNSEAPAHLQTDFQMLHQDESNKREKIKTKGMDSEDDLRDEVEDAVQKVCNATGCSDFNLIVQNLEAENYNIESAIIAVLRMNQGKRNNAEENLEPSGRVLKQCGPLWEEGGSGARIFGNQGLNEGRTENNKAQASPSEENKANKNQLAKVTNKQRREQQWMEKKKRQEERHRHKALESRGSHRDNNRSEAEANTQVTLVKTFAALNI
USP8 block = inhibitors of human USP8 deubiquitinase | Ubiquitin carboxyl-terminal hydrolase 8 (Homo sapiens), P40818 | purified USP8, Ub-rhodamine cleavage fluorescence, 30 min | inhibition, % at 20 µM | 4.2% of 47,000 active | AID 1645853, 2021
Large screens that a line does not name were inactive. Rule as the data show it: active = inhibition above about 30%; inactive = the rest.

O=C(c1ccc2c(c1)OCO2)[C@@H]1[C@H](C(=O)OC(c2ccccc2)c2ccccc2)N2c3ccccc3C=CC2[C@@]12C(=O)Nc1ccccc12 (some centres not stated)	none
CCOC(=O)c1ccc(NC(=O)c2cnc(N3CCOCC3)nc2)cc1	OTUD3 inh 30.2
COc1cccc(CCN2C[C@@]34CN(C(=O)c5ccncc5)C[C@@H](C[C@@H]3S2(=O)=O)O4)c1	none
COc1ccc(NS(=O)(=O)c2cc(NC(=O)CC(=O)c3ccc([N+](=O)[O-])cc3)ccc2Cl)cc1	USP17 inh 49, USP8 block 58
COc1ccc(CC(=O)Nc2nonc2-c2ccc(C)cc2)cc1	none
N#Cc1cccc(NC(=O)Nc2cccn(Cc3ccc(F)cc3)c2=O)c1	USP30 inh 37.9, USP17 inh 74.1, USP28 block 74.1, USP8 block 90.8
O=C(NCc1ccccc1Cl)c1csnn1	none
O=C(Cn1cncc(-c2nc(-c3ccccc3)cs2)c1=O)N1CCCC1	none
Cc1cc(NS(=O)(=O)c2ccc(NC(=O)COc3ccc(Cl)cc3)cc2)no1	none
CC(OC(=O)c1ccc(N2CCCC2=O)cc1)C(=O)Nc1ccc2c(c1)OCCO2 (configuration not stated)	USP17 inh 43
O=C1C/C(=C\c2cccc(Cl)c2)Cc2ccccc21	USP30 inh 39.0, USP28 block 53.7, USP8 block 34.5
CCc1nc(SCC(=O)N2CCCc3ccccc32)c2oc3ccccc3c2n1	USP17 inh 40.3
Cc1ccc(CNC(=O)c2cc3c(=O)n(C)ccc3n2C)cc1	none
Cc1noc(-c2cc(=O)n(CC(=O)Nc3ccc(F)cc3F)c3ccccc23)n1	none
Cc1ccc(S(=O)(=O)NC(=O)C(C)Oc2cccc(C)c2)cc1 (configuration not stated)	none
Cc1ccc(S(=O)(=O)Nc2ccccc2SCCS(=O)(=O)c2ccc(Cl)cc2)cc1	USP30 inh 51
CCCCC(C(=O)O)C(C)C(=O)O (configuration not stated)	none
Cc1nn(-c2cccc(F)c2)c2c1C(C(=O)c1ccc(Cl)s1)CC(=O)N2 (configuration not stated)	USP30 inh 50
O=c1c2[nH]c3ccccc3c2ncn1CCC1=CCCCC1	none
COc1cc(OC)nc(C(=O)N2CCN(Cc3ccccc3)CC2)n1	none
C[C@H]1[C@H](C)CCC23CC[C@]4(C)[C@@](C=CC5[C@@]6(C)CC[C@H](O)C(C)(C)[C@@H]6CC[C@]54C)(OC2=O)[C@H]13 (some centres not stated)	USP30 inh 56.2, USP17 inh 50.3, USP28 block 38.4, OTUD3 inh 32.0
O=C(CSc1nnc2ccc(-c3ccccc3)nn12)Nc1ccc(F)cc1	USP30 inh 34, USP17 inh 43
COc1ccc(CC(=O)N2CCc3c(nc[nH]c3=O)C2)c(Cl)c1	none
Cc1cc(C(=O)COC(=O)c2cc(=O)[nH]c3ccccc23)c(C)n1CC1COc2ccccc2O1 (configuration not stated)	none
O=C(Cc1ccc(Cl)cc1)N1C[C@@H]2CN(C(=O)c3cscn3)C[C@@H]2C1	none (no result: USP30 inh, USP28 block)
COc1cccc(-c2cc(C(=O)N3CC(c4nc5ccccc5[nH]4)C3)[nH]n2)c1	USP28 block 33
O=C(CCc1nnc2ccc(N3CCCC3)nn12)NCc1ccco1	none
CC(C)(C)c1ccc(C(=O)N2CCC(NC(=O)Cc3ccccc3)CC2)cc1	none
CCCCN(C)C(=O)c1cc2c(=O)n3cccc(C)c3nc2n1Cc1ccccc1	USP30 inh 42, USP17 inh 63
COc1ccc(NS(=O)(=O)c2cccc(NC(=O)CC(=O)c3ccc([N+](=O)[O-])cc3)c2)cc1	USP17 inh 76 (no result: USP30 inh, USP28 block)
COc1ccc(Cl)c(NC(=O)C2CC(=O)Nc3cc(-c4ccccc4)nn32)c1 (configuration not stated)	USP17 inh 57, USP8 block 32
Cc1cccc(Nc2cc(C3CCN(C(=O)c4ncccn4)CC3)ccn2)n1	none
Cc1nc(SCc2ccccc2)nc2c1CCN2c1ccccc1	none
Cc1cnc(-c2cc(CC3CCCN(Cc4cscn4)C3)ncn2)[nH]1 (configuration not stated)	none (no result: USP30 inh, USP28 block)
CCn1cc(C(=O)NCc2ccc(SC)cc2)c(=O)c2ccc(C)nc21	none
CCn1cnc2ccc(C(=O)NC3CC3)cc2c1=O	USP28 block 62.2
O=C(NC1CCCCC1)c1ccccc1N1C(=O)[C@@H]2Cc3c([nH]c4ccccc34)C(c3cccc(Cl)c3)N2C1=O (some centres not stated)	none
CC(C)c1nc2sc3c(NCCN4CCOCC4)ncnc3c2c2c1CCC2	USP28 block 35
O=C(O)c1ccc(NC(=O)c2ccc(-c3ccccc3)cc2)cc1	none
Cc1cc2cccc(C)c2nc1SCC(=O)NCc1ccccc1	USP30 inh 47
CC(=O)N1CCN(c2cc(N3CCOCC3)nc(C)n2)CC1	none (no result: USP30 inh, USP28 block)
COc1ccccc1NS(=O)(=O)c1cc(NC(=O)CC(=O)c2ccc([N+](=O)[O-])cc2)ccc1C	USP8 block 68 (no result: USP17 inh)
O=C(Cn1c(=O)n(Cc2ccccc2)c(=O)c2nscc21)NCc1ccco1	USP17 inh 41.9
O=C(/C=C/c1ccc(Br)cc1)N1CCc2ccccc2C1	USP17 inh 35
COc1ccc(CC(=O)Nc2cnc3ccc(C(=O)NCc4ccncc4)cn3c2=O)cc1	USP17 inh 30
Cn1cccc1C1CCCCCN1C(=O)c1cnccn1 (configuration not stated)	none (no result: USP30 inh, USP28 block)
Cc1cc(C(=O)N2CC(C(=O)Nc3cc(Cl)ccc3C#N)C2)no1	none
CC(=O)NC1(c2ccc(F)cc2)CCN(CC(=O)NC2CCCC2)CC1	none
O=C(NCCc1ccccc1)[C@@H]1C=CCN1C(=O)C1CC1	none
COc1cc(OC)c2c(c1)C(=O)C1=C(COC(C)(O)C1)C2=O (configuration not stated)	USP17 inh 82, USP28 block 37, USP8 block 68
COc1ccc(-c2nc3sc4c(c3c(=O)[nH]2)CCCCCC4)c(OC)c1	USP30 inh 34, USP17 inh 31
CC(=O)CSc1nnc(-c2cnn(-c3ccccc3)c2N)o1	none
CC(OC(=O)c1ccc2ncsc2c1)C(=O)Nc1ccc2c(c1)OCO2 (configuration not stated)	none
O=C(Cc1nnc(-c2cnccn2)o1)Nc1ccc(Cl)cc1	USP30 inh 38
Cc1cc(C(Nc2ccccn2)c2ccc(Cl)cc2)c(NC(=O)c2ccco2)s1 (configuration not stated)	USP8 block 35 (no result: USP17 inh)
COc1ccc(Nc2nnc(Cc3ccccc3)c(=O)[nH]2)cc1	none
COc1ccc(OC)c(C2CC(=O)Nc3n[nH]c(-c4ccccc4)c32)c1 (configuration not stated)	USP30 inh 36, USP17 inh 72
COc1ccc(OC)c(-c2noc(N(C)Cc3ccccc3)n2)c1	none
Cc1ccc(-n2nc(C)c3c2NC(=O)CC3C(=O)c2cc3ccccc3o2)cc1C (configuration not stated)	USP17 inh 74
CC(C)(C)C(=O)[C@@H]1[C@@H](C(=O)c2ccc3c(c2)OCO3)[C@@]2(C(=O)Nc3ccccc32)[C@H]2c3ccccc3C=CN12	USP17 inh 81.6, USP28 block 30.7, USP8 block 92.9
CC(=O)N1c2ccc(S(=O)(=O)N3CCC(C(=O)NCc4cccs4)CC3)cc2CC1C (configuration not stated)	none
Cc1cccc(CN2CCCN(c3ncccc3-c3nc(C)no3)CC2)c1	none
Cc1ccc(-c2c3c(=O)n(C)c(=O)n(C)c3cn2C(C)C)cc1	none
CC1(c2ccc(F)cc2)NC(=O)N(CC(=O)NCc2ccccc2)C1=O (configuration not stated)	none
